Screening data (PubChem BioAssay)
EPAC1 antag: blocks human EPAC1 exchange factor. EPAC1 GEF assay, Rap1b-BODIPY-GDP exchange fluorescence. hit rate 0.14% among 360,000. Potency, µM (doses to about 115 µM), most hits filed as inhibitors; further: nearly all actives have a fitted effect of over 50% in size
EPAC2 ag: EPAC2 (human) agonism. Q8WZA2. EPAC2 activation, biochemical qHTS; response scale: 100% = 6.5 mM cAMP response. AID 720711. hit rate 0.079% among 360,000. Potency, µM (top dose mostly 154 µM), most hits filed as activators; further: nearly all actives have a fitted effect of over 50% in size
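Setup: EPAC2 100 nM, labeled Rap1B complex 250 nM, free GDP 50 uM. Compound titrations pinned in, brief spin, 5 min room temperature incubation. Kinetic fluorescence read over 30 min, normalized to 6.5 mM cAMP.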
USP1-UAF1 inh: inhibitors of human USP1/UAF1 deubiquitinase. Potency, µM (series often up to 57.1 µM), actives largely listed as inhibitors. recombinant USP1/UAF1, Ub-Rhodamine cleavage fluorescence. hit rate 0.23% among 390,000. O94782; further: nearly all actives have a fitted effect of over 60% in size
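High-throughput fluorogenic screen: 1nM USP1/UAF1 complex, Ub-Rho substrate 150nM final, 50mM HEPES pH 7.8 with 0.5mM EDTA, 0.1 mg/ml BSA, 1mM TCEP and 0.01% Tween-20.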
EPAC2 antagonist: blocks human EPAC2 exchange factor. Q8WZA2. EPAC2 GEF exchange of Rap1B-BODIPY-GDP, fluorescence. Potency, µM (doses to about 114 µM), most hits filed as inhibitors. hit rate 0.18% among 360,000. AID 720708; further: nearly all actives have a fitted effect of over 45% in size
EPAC1 agonist: activates human EPAC1 exchange factor; EPAC1 agonist qHTS, biochemical assay; response scale: 100% = response to 6.5 mM cAMP; AID 720707; hit rate 0.073% among 360,000; Potency, µM (doses to about 154 µM), most hits filed as activators; further: nearly all actives have a fitted effect of over 60% in size
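Nucleotide exchange assay: 100 nM EPAC1 with 250 nM Rap1B loaded with BODIPY-GDP and 50 uM GDP, room temperature. Fluorescence (480/540 nm) read every 5 min for 30 min; signal change normalized to 6.5 mM cAMP as full agonist.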
ALOX12 inh: blocks human arachidonate 12S-lipoxygenase | P18054 | hit rate 1.1% among 580,000 | purified 12hLO, xylenol orange hydroperoxide absorbance | Potency, µM (doses to about 108 µM), actives largely listed as inhibitors
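Purified human 12hLO (150 nM final) in 25 mM Hepes, 0.01% Triton X-100, pH 7.0 was preincubated 15 min at room temperature with compound. Then 40 uM arachidonic acid was added, 30 min. Hydroperoxide was read by Fe-XO absorbance ratio 573/405 nm.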
Large screens that a line does not name were inactive; ! = not confirmed by another sample. The list is not random: actives were taken first. Their share in the collection is about 1.3%. The call rests on the fitted dose curve; in most records, active means well fitted curve in the direction sought with a large enough effect; inconclusive means small, poorly fitted or top-dose-only effect, or another doubt; inactive means no such curve, though single readings can be large; an effect the other way counts as inactive or inconclusive.

Cc1ccc2c(c1C)NC(C)CC2C (centres undefined)	ALOX12 inh 4.5µM!
COc1ccccc1-c1nccc(NCc2ccccc2)n1	ALOX12 inh 22µM (no result: EPAC1 antag, EPAC2 ag, USP1-UAF1 inh, EPAC2 antagonist, EPAC1 agonist)
CCCCC1=CC2=CC(=O)C(C)(OC(=O)CC)C(=O)C2=CN1CCc1ccc(Br)cc1 (centres undefined)	USP1-UAF1 inh inconclusive, ALOX12 inh 40µM
O=C(CCc1ncc(-c2ccccc2)o1)N1CCN(c2ccc([N+](=O)[O-])cc2)CC1	none (no result: EPAC1 antag, EPAC2 ag, USP1-UAF1 inh, EPAC2 antagonist, EPAC1 agonist)
N#Cc1c(NC(=O)C2CC=CCC2C(=O)O)sc2c1CCCCCC2 (centres undefined)	EPAC1 antag 79µM
CCOC(=O)c1cnc2c(Cl)c(Cl)ccc2c1NCCN1CCOCC1	none
Cc1ccc2cc(C3CC(c4ccco4)=NN3S(C)(=O)=O)c(Cl)nc2c1 (centres undefined)	EPAC1 antag inconclusive, ALOX12 inh inconclusive
COc1cccc(-c2nccc(NCc3ccc(OC)cc3OC)n2)c1	none (no result: EPAC1 antag, EPAC2 ag, USP1-UAF1 inh, EPAC2 antagonist, EPAC1 agonist)
Cc1ccc(NC(=O)COc2cccc(/C=C3\SC(=S)N(CCC(=O)O)C3=O)c2)cc1Cl	EPAC1 antag 50.1µM, USP1-UAF1 inh inconclusive, EPAC1 agonist inconclusive
OCCCNC(=S)NC1CC2CCC1C2 (centres undefined)	none (no result: EPAC1 antag, EPAC2 ag, USP1-UAF1 inh, EPAC2 antagonist, EPAC1 agonist)
CS(=O)(=O)N1N=C(c2ccco2)CC1c1ccc(Cl)cc1Cl (centres undefined)	EPAC2 antagonist 10µM, ALOX12 inh inconclusive
O=C(CSc1ncccc1-c1nc2ccccc2[nH]1)NCc1ccco1	ALOX12 inh 14.1µM
CC(C)(C)C1CCc2c(sc(NC(=O)C3CC=CCC3C(=O)O)c2C#N)C1 (centres undefined)	none
CCOC(=O)c1cnc2c(C)c(Cl)ccc2c1NCCCN1CCOCC1	ALOX12 inh 44.7µM
N=C1SC(c2ccccc2)C(=O)N1c1ncc(Cc2ccccc2Cl)s1 (centres undefined)	EPAC1 antag 71µM
S=C(Nc1ccccc1)Nc1nc2ccccc2n1CCOc1ccc(Br)cc1	ALOX12 inh 28µM
CCOc1ccc(N=Cc2ccc(N(C)C)cc2)cc1	none (no result: EPAC1 antag, EPAC2 ag, USP1-UAF1 inh, EPAC2 antagonist, EPAC1 agonist)
Cc1nc(N=Nc2cc([N+](=O)[O-])ccc2Cl)c(COP(=O)(O)O)c(C=O)c1O	ALOX12 inh 11µM (no result: EPAC1 antag, EPAC2 ag, USP1-UAF1 inh, EPAC2 antagonist, EPAC1 agonist)
CNc1snc(C)c1C(=O)OC(C)C(=O)NC1CCCCC1 (centres undefined)	none (no result: EPAC1 antag, EPAC2 ag, USP1-UAF1 inh, EPAC2 antagonist, EPAC1 agonist)
Cc1ccc(-c2csc3nc4cc(C(=O)NC5CCC(O)CC5)ccc4c(=O)n23)cc1 (centres undefined)	ALOX12 inh 11µM
O=C(CSc1nnnn1-c1ccccc1)Nc1ncc(Cc2ccccc2Cl)s1	none
O=C(NNC(=O)C1CCCc2ccccc21)c1ccc(F)cc1 (centres undefined)	none (no result: EPAC1 antag, EPAC2 ag, USP1-UAF1 inh, EPAC2 antagonist, EPAC1 agonist)
FC(F)(F)c1ccccc1Cc1c(-c2ccco2)nc2ccc(Br)cn12	ALOX12 inh 35µM (no result: USP1-UAF1 inh)
O=C(CN1CCCC1c1cccs1)C12CC3CC(CC(C3)C1)C2 (centres undefined)	ALOX12 inh 6.31µM (no result: EPAC1 antag, EPAC2 ag, USP1-UAF1 inh, EPAC2 antagonist, EPAC1 agonist)
COc1ccccc1Cc1c(-c2ccco2)nc2ccc(Cl)cn12	ALOX12 inh inconclusive (no result: USP1-UAF1 inh)
Cc1ccc2nc(Cl)c(C3CC(c4ccco4)=NN3S(C)(=O)=O)cc2c1 (centres undefined)	ALOX12 inh 12.6µM!
CN(C)S(=O)(=O)c1cccc(NC(=S)NNC(=O)c2cc3ccccc3cc2O)c1	EPAC1 antag inconclusive, ALOX12 inh 35µM
Cc1ccc(-c2cc(C(=O)NC(C)CCc3ccccc3)c3cc(Br)ccc3n2)cc1 (centres undefined)	none (no result: EPAC1 antag, EPAC2 ag, USP1-UAF1 inh, EPAC2 antagonist, EPAC1 agonist)
O=C(CCN1C(=O)/C(=C/c2cccs2)SC1=S)Nc1ccc(C(=O)O)c(O)c1	EPAC1 antag 79.4µM, USP1-UAF1 inh inconclusive, ALOX12 inh inconclusive
Oc1ccc(N=Cc2ccc(OCc3ccccc3)cc2)cc1	EPAC1 antag 25µM, USP1-UAF1 inh 2.8µM, EPAC2 antagonist inconclusive
O=C(Nc1cccc(C(F)(F)F)c1)O[C@@H]1CO[C@H]2[C@@H]1OC[C@@H]2NC(=S)NC1CCCCC1	ALOX12 inh 45µM (no result: EPAC1 antag, EPAC2 ag, USP1-UAF1 inh, EPAC2 antagonist, EPAC1 agonist)
O=C(CCN1C(=O)/C(=C/c2cccs2)SC1=S)Nc1ccc(O)cc1	USP1-UAF1 inh inconclusive
CC(/C=C1\SC(=S)N(CCCC(=O)Nc2ccc(C(=O)O)c(O)c2)C1=O)=C\c1ccccc1	EPAC1 antag inconclusive, EPAC2 antagonist inconclusive (no result: ALOX12 inh)
CCN(c1ccccc1)c1nc(=O)c2cccnc2s1	none
CCCCC(CC)CO (centres undefined)	none
O=C(c1ccc(Br)s1)N(Cc1cccc(Br)c1)C1CC1	none (no result: EPAC1 antag, EPAC2 ag, USP1-UAF1 inh, EPAC2 antagonist, EPAC1 agonist)
